# Test results reported in PubChem BioAssay (EPA / NIEHS).
# Results filed as inconclusive are left out. Activity calls are given as the source filed them. How the source made its calls, unless noted: active means hit-call score of the fitted dose curve at least 0.9, where 1 is the maximum; inconclusive means response in the unintended direction; inactive means score below 0.9.
# Legend:
# [1] = ATG_XTT_Cytotoxicity: Cytotoxicity Assessment in the Attagene TRANS-FACTORIAL HepG2 Assay (AID 2283584)
# In short: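 Cells: human HepG2, transiently transfected with MRTU reporter constructs. Exposure 24 h. Readout: XTT, cell number. Baseline/neg ctrl DMSO; loss-of-signal scored.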
# [2] = read-out: NAD(P)H dehydrogenase [quinone] 1 (NQO1), NQO1 (gene 1728); assay: LTEA_HepaRG_NQO1: Life Technologies and Expression Analysis (LTEA) Assay for NAD(P)H dehydrogenase [quinone] 1 (NQO1) using HepaRG (AID 2283526; active means hit-call score of the fitted dose curve at least 0.9, where 1 is the maximum; inactive means score below 0.9); settings: mRNA level, 48 h; actives raise or lower the signal
# In short: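 Transcript induction or suppression is quantified by qRT-PCR in human HepaRG liver cells dosed for 48 hours. Eight half-log concentrations topping at 100 uM are used, with 0.5% DMSO as vehicle and baseline.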
# [3] = read-out: Nuclear factor erythroid 2-related factor 2 (Homo sapiens) (UniProt Q16236); assay: LTEA_HepaRG_NFE2L2: Life Technologies and Expression Analysis (LTEA) Assay for Nuclear factor erythroid 2-related factor 2 (NFE2L2) Transcription Factor using HepaRG (AID 2283527; active means hit-call score of the fitted dose curve at least 0.9, where 1 is the maximum; inactive means score below 0.9); settings: mRNA level, 48 h; actives raise or lower the signal
# In short: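 HepaRG, 48 h dosing, 8-pt half-log series from 100 uM in 0.5% DMSO, duplicates. Read-out: NFE2L2 mRNA by qRT-PCR (ACTB/GAPDH/POLR2A normalization). Bidirectional curve fit vs DMSO baseline.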
# [4] = read-out: succinate dehydrogenase complex iron sulfur subunit B (SDHB), SDHB (gene 6390); assay: LTEA_HepaRG_SDHB: Life Technologies and Expression Analysis (LTEA) Assay for succinate dehydrogenase complex iron sulfur subunit B (SDHB) using HepaRG (AID 2283528; active means hit-call score of the fitted dose curve at least 0.9, where 1 is the maximum; inactive means score below 0.9); settings: mRNA level, 48 h; actives raise or lower the signal
# In short: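 SDHB transcript level read by TaqMan qRT-PCR, housekeeping-normalised (ACTB, GAPDH, POLR2A), after 48 h chemical treatment of plated HepaRG cells; eight concentrations top 100 uM, half-log steps, 0.5% DMSO, duplicates; fitted both directions against DMSO.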
# [5] = read-out: Signal transducer and activator of transcription 3 (Homo sapiens) (UniProt P40763); assay: LTEA_HepaRG_STAT3: Life Technologies and Expression Analysis (LTEA) Assay for Signal transducer and activator of transcription (STAT3) using HepaRG (AID 2283529; active means hit-call score of the fitted dose curve at least 0.9, where 1 is the maximum; inactive means score below 0.9); settings: mRNA level, 48 h; actives raise or lower the signal
# In short: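 HepaRG, 48 h exposure, 8-pt half-log series (top 100 uM), 0.5% DMSO vehicle, duplicates. Readout: STAT3 transcript by Fluidigm qRT-PCR, housekeeping-normalized; bidirectional fit vs DMSO baseline.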
# [6] = read-out: solute carrier (SLCO1B1), SLCO1B1 (gene 10599); assay: LTEA_HepaRG_SLCO1B1: Life Technologies and Expression Analysis (LTEA) Assay for solute carrier (SLCO1B1) using HepaRG (AID 2283530; active means hit-call score of the fitted dose curve at least 0.9, where 1 is the maximum; inactive means score below 0.9); settings: mRNA level, 48 h; actives raise or lower the signal
# In short: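 HepaRG, serum-free induction medium, 48 h dosing, 8-pt half-log from 100 uM, 0.5% DMSO vehicle, duplicates. Readout: SLCO1B1 mRNA, qRT-PCR, ACTB/GAPDH/POLR2A normalization; up or down fit vs DMSO.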
# [7] = read-out: sulfotransferase 2A1 (SULT2A1), SULT2A1 (gene 6822); assay: LTEA_HepaRG_SULT2A1: Life Technologies and Expression Analysis (LTEA) Assay for sulfotransferase 2A1 (SULT2A1) using HepaRG (AID 2283531; active means hit-call score of the fitted dose curve at least 0.9, where 1 is the maximum; inactive means score below 0.9); settings: mRNA level, 48 h; actives raise or lower the signal
# In short: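 Transcript levels of SULT2A1, quantified by qRT-PCR and normalized to three housekeeping genes, serve as the readout. Human HepaRG cultures receive test chemicals for 48 h at up to 100 uM in half-log steps, with 0.5% DMSO vehicle.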
# [8] = read-out: Transforming Growth Factor (TGFA), TGFA (gene 7039); assay: LTEA_HepaRG_TGFA: Life Technologies and Expression Analysis (LTEA) Assay for Transforming Growth Factor (TGFA) using HepaRG (AID 2283532; active means hit-call score of the fitted dose curve at least 0.9, where 1 is the maximum; inactive means score below 0.9); settings: mRNA level, 48 h; actives raise or lower the signal
# In short: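 qRT-PCR read-out of TGFA transcript, normalized to three housekeeping genes, fitted bidirectionally against 0.5% DMSO baseline. Human HepaRG cultures received chemicals for 48 h at eight half-log concentrations, top 100 uM.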
# [9] = read-out: Transforming Growth Factor (TGFB1), TGFB1 (gene 7040); assay: LTEA_HepaRG_TGFB1: Life Technologies and Expression Analysis (LTEA) Assay for Transforming Growth Factor (TGFB1) Transporter using HepaRG (AID 2283533; active means hit-call score of the fitted dose curve at least 0.9, where 1 is the maximum; inactive means score below 0.9); settings: mRNA level, 48 h; actives raise or lower the signal
# In short: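 HepaRG, 48 h post-plating, switched to serum-free induction medium; chemicals 100 uM top, half-log, 8 pts, 0.5% DMSO, dup; 48 h exposure; RNA → Fluidigm TaqMan qRT-PCR; norm ACTB/GAPDH/POLR2A; bidirectional fit vs DMSO.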
# TIMP1, TIMP1 (gene 7076) = assay: LTEA_HepaRG_TIMP1: Life Technologies and Expression Analysis (LTEA) Assay for TIMP1 using HepaRG (AID 2283534; active means hit-call score of the fitted dose curve at least 0.9, where 1 is the maximum; inactive means score below 0.9); settings: mRNA level, 48 h; actives raise or lower the signal
# In short: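 Readout is TIMP1 mRNA level measured by qRT-PCR and normalized to three housekeeping genes. Human HepaRG cells were treated for 48 h in duplicate at eight concentrations up to 100 uM (0.5% DMSO); gain or loss fitted against DMSO.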
# [10] = read-out: Tumor necrosis factor receptor 1 (TNFRSF1A), TNFRSF1A (gene 7132); assay: LTEA_HepaRG_TNFRSF1A: Life Technologies and Expression Analysis (LTEA) Assay for Tumor necrosis factor receptor 1 (TNFRSF1A) using HepaRG (AID 2283535; active means hit-call score of the fitted dose curve at least 0.9, where 1 is the maximum; inactive means score below 0.9); settings: mRNA level, 48 h; actives raise or lower the signal
# In short: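 Read-out is TNFRSF1A transcript level by TaqMan qRT-PCR, normalized to three housekeeping genes, scored as gain or loss of signal versus 0.5% DMSO. Human HepaRG cells received test chemicals for 48 h at up to 100 uM (half-log series).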
# [11] = read-out: Thyroid Hormone Responsive (THRSP), THRSP (gene 7069); assay: LTEA_HepaRG_THRSP: Life Technologies and Expression Analysis (LTEA) Assay for Thyroid Hormone Responsive (THRSP) using HepaRG (AID 2283536; active means hit-call score of the fitted dose curve at least 0.9, where 1 is the maximum; inactive means score below 0.9); settings: mRNA level, 48 h; actives raise or lower the signal
# In short: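 qRT-PCR read-out (Fluidigm TaqMan), housekeeping-normalized (ACTB/GAPDH/POLR2A). HepaRG, 48 h chemical exposure, 8-pt half-log series from 100 uM in 0.5% DMSO, duplicates. Bidirectional curve fit vs 0.5% DMSO baseline.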
# [12] = read-out: Cellular tumor antigen p53 (Homo sapiens) (UniProt P04637); assay: LTEA_HepaRG_TP53: Life Technologies and Expression Analysis (LTEA) Assay for Tumor Protein P53 (TP53) using HepaRG (AID 2283537; active means hit-call score of the fitted dose curve at least 0.9, where 1 is the maximum; inactive means score below 0.9); settings: mRNA level, 48 h; actives raise or lower the signal
# In short: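 TP53 transcript measured by qRT-PCR, normalized to three housekeeping genes, after 48 h treatment of human HepaRG cultures with chemicals from 100 uM downward in half-log steps (0.5% DMSO vehicle, serum-free induction medium). Up- or down-regulation fitted against DMSO.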
# [13] = read-out: UDP glucuronosyltransferase (UGT1A1), UGT1A1 (gene 54658); assay: LTEA_HepaRG_UGT1A1: Life Technologies and Expression Analysis (LTEA) Assay for UDP glucuronosyltransferase (UGT1A1) using HepaRG (AID 2283538; active means hit-call score of the fitted dose curve at least 0.9, where 1 is the maximum; inactive means score below 0.9); settings: mRNA level, 48 h; actives raise or lower the signal
# In short: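 Cells are plated, cultured 48 h, switched to serum-free induction medium, then dosed 48 h at eight concentrations (max 100 uM, 0.5% DMSO). RNA is isolated and UGT1A1 expression measured by qRT-PCR; changes versus DMSO are fitted in both directions.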
# [14] = read-out: UDP glucuronosyltransferase (UGT1A6), UGT1A6 (gene 54578); assay: LTEA_HepaRG_UGT1A6: Life Technologies and Expression Analysis (LTEA) Assay for UDP glucuronosyltransferase (UGT1A6) using HepaRG (AID 2283539; active means hit-call score of the fitted dose curve at least 0.9, where 1 is the maximum; inactive means score below 0.9); settings: mRNA level, 48 h; actives raise or lower the signal
# In short: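 HepaRG, 48 h post-plating switch to serum-free induction medium; chemical 48 h, 100 uM top, half-log x8, duplicate, 0.5% DMSO. Phenobarbital 1mM induction control. UGT1A6 mRNA by TaqMan qRT-PCR; gain/loss fit vs DMSO.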
# [15] = read-out: X-box binding protein 1 (XBP1), XBP1 (gene 7494); assay: LTEA_HepaRG_XBP1: Life Technologies and Expression Analysis (LTEA) Assay for X-box binding protein 1 (XBP1) using HepaRG (AID 2283540; active means hit-call score of the fitted dose curve at least 0.9, where 1 is the maximum; inactive means score below 0.9); settings: mRNA level, 48 h; actives raise or lower the signal
# In short: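 Transcript levels of XBP1, measured by qRT-PCR and normalised to three housekeeping genes, were fitted bidirectionally relative to 0.5% DMSO controls. Human HepaRG cells received eight-point half-log dilutions from 100 uM for 48 h.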
# [16] = LTEA_HepaRG_LDH_cytotoxicity: Cytotoxicity Assessment in the Life Technologies and Expression Analysis (LTEA) Assay (AID 2283563)
# In short: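 Cells were thawed and plated for 48 h. Medium was then replaced with serum-free induction medium. Chemicals (8 half-log points, maximum 100 uM, 0.5% DMSO) were added in duplicate for 48 h, after which spent medium was assayed for LDH.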
# [17] = TOX21_p53_BLA_p2_viability: Viability Assessment in the Tox21 HCT-116 p53 Agonism Beta-lactamase Assay, Phase 2 (AID 2283591);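 further: compound exposure lasted 16 h at 37 °C; actives lower the ATP signal meaning cytotoxicity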
# In short: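 HCT116 p53-bla cells, 4000/well, dosed after 5 h plating (217-fold dilution of DMSO stocks) and incubated 16 h at 37C. Viability taken as cellular ATP by CellTiter-Glo luminescence after 30 min RT; signal loss marks cytotoxicity.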
# [18] = target: Cellular tumor antigen p53 (Homo sapiens) (UniProt P04637); assay: TOX21_p53_BLA_p2_ratio: Tox21 HCT-116 p53 Agonism Beta-lactamase Assay, Ratio, Phase 2 (AID 2283592)
# In short: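 Plated HCT116 p53-bla cells (4000/well) received compound after 5 h, then 16 h at 37C/5% CO2. CCF4-AM added, 2 h RT. Ratio of 460 to 530 nm emission taken as the p53 reporter signal.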
# [19] = TOX21_p53_BLA_p3_viability: Viability Assessment in the Tox21 HCT-116 p53 Agonism Beta-lactamase Assay, Phase 3 (AID 2283593);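 further: cells exposed to compound for 16 h before reading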
# In short: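 HCT116 cells, 4000/well, dosed 5 h after plating by pin transfer (217-fold dilution from DMSO stock) and incubated 16 h at 37C, 5% CO2. Viability read as ATP luminescence with CellTiter-Glo after 30 min at room temperature.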
# Cellular tumor antigen p53 (Homo sapiens), sequence (P04637 whole entry, looked up): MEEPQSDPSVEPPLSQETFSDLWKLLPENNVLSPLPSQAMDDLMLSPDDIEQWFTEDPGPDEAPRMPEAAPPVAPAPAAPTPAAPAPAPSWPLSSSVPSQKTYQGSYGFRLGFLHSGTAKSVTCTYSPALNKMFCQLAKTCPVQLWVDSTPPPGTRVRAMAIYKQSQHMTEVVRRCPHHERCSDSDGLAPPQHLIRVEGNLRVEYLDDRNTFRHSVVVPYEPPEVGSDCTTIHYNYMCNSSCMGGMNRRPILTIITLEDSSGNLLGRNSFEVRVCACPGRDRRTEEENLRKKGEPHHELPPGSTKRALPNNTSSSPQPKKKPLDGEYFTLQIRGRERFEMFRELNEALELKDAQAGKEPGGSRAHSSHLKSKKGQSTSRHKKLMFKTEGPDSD
# Signal transducer and activator of transcription 3 (Homo sapiens), sequence (P40763 whole entry, looked up): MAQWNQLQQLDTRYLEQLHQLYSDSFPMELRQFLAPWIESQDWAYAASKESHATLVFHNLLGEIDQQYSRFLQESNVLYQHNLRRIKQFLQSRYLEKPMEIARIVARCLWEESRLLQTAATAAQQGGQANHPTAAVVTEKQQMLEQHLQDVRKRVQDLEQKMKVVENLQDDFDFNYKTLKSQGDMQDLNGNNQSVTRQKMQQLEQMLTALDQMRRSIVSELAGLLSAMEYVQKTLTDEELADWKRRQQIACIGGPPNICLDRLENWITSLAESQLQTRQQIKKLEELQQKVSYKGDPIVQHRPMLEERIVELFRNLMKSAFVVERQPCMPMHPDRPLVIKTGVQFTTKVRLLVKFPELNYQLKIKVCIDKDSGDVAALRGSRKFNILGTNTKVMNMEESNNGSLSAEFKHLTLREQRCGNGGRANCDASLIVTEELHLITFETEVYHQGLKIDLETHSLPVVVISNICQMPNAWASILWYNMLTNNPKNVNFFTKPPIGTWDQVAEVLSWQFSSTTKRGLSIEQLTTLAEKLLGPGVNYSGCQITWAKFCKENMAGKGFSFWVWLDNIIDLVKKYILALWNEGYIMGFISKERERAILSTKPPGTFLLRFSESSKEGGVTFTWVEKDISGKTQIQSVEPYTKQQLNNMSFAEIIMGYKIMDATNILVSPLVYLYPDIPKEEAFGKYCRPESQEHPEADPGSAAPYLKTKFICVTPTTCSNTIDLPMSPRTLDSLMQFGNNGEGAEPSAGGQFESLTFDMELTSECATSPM
# Nuclear factor erythroid 2-related factor 2 (Homo sapiens), sequence (Q16236 whole entry, looked up): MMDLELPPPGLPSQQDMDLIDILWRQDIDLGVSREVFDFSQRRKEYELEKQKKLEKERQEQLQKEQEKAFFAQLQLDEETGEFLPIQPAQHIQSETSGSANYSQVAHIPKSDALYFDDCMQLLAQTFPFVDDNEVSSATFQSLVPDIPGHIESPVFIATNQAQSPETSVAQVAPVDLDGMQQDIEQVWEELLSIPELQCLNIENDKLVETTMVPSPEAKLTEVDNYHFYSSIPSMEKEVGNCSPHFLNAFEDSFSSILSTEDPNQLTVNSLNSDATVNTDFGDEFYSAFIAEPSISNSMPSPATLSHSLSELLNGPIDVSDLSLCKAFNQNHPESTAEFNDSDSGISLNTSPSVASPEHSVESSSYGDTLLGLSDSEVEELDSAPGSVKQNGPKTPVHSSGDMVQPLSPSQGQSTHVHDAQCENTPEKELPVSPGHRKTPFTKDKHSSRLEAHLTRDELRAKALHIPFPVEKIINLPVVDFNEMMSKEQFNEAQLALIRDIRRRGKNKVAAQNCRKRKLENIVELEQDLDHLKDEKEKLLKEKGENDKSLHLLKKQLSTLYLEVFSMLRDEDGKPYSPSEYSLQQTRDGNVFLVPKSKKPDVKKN
smiles,measurement,setting,value
Cc1cc(=O)[nH]c(=O)[nH]1,outcome,[1],inactive
Cn1cccc1,outcome,[1],inactive
C=CCCCCCCCCOC(C)=O,outcome,[1],inactive
COc1nccnc1CC(C)C,outcome,[1],inactive
COC(=O)C=Cc1ccccc1,outcome,[1],inactive
CCNc1nc(NC(C)(C)C)nc(OC)n1,outcome,[1],inactive
CCC(C)c1ccccc1 (centres undefined),outcome,[1],inactive
CC1(C)CC(O)CC(C)(C)N1[O],outcome,[1],inactive
Nc1cccc(N)n1,outcome,[1],inactive
C=CC(=O)NC(C)(C)C,outcome,[1],inactive
C=CC(C)(O)CC/C=C(\C)CC (centres undefined),outcome,[1],inactive
CC1=CC=C(C(C)C)CC1,outcome,[1],inactive
CCOB(OCC)OCC,outcome,[1],inactive
CCCCCCCCCCCC(=O)N(C)CC(=O)O,outcome,[1],inactive
COc1cc(C)ccc1O,outcome,[1],inactive
CC1CCC(C(C)(C)S)C(=O)C1 (centres undefined),outcome,[1],inactive
COC(=O)c1ccc(C(=O)OC)c(C(=O)OC)c1,outcome,[1],inactive
[Cl][Eu]([Cl])[Cl],outcome,[1],inactive
CC/C=C\C/C=C\C/C=C\CCCCCCCC(=O)OC,outcome,[1],inactive
CC=C(C)C(C)=O,outcome,[1],inactive
CCC1(C)C(=O)N(Cl)C(=O)N1Cl (centres undefined),outcome,[1],inactive
CC1CCC(=O)C1=O (centres undefined),outcome,[1],inactive
O=C(O)CCC(=O)O,outcome,[1],inactive
CC1(C)C(=O)N(CO)C(=O)N1CO,outcome,[1],inactive
C1CNCCN1,outcome,[2],inactive
same,outcome,[3],inactive
same,outcome,[4],inactive
same,outcome,[5],inactive
same,outcome,[6],inactive
same,outcome,[7],inactive
same,outcome,[8],inactive
same,outcome,[9],inactive
same,outcome,"TIMP1, TIMP1 (gene 7076)",inactive
same,outcome,[10],inactive
same,outcome,[11],inactive
same,outcome,[12],inactive
same,outcome,[13],inactive
same,outcome,[14],inactive
same,outcome,[15],inactive
same,outcome,[16],inactive
same,outcome,[1],inactive
same,outcome,[17],inactive
same,outcome,[18],inactive
same,outcome,[19],inactive
